Consider twelve compounds from PubChem BioAssay (NCI).

Structures are written as SMILES. This is part of a sample that, as a whole, favours compounds with a hit. Of some 83,000 tested, about 20% had one in any assay.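 Growth was measured after 48 h exposure to one concentration of compound in 96-well plates. Values under 10 count as active.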 A number with no mark means an inactive call. Calls of active or inactive are those of the source.

Experiment in all cases: NCI-60 one-dose screen, 48 h (100 = growth as untreated, 0 = no growth, -100 = all killed)
Holding throughout (settings): 10 µM unless noted

In assay [1] the test system is SK-MEL-2 melanoma.
Assay [2] has as its system EKVX NSCLC.
The subject of assay [3] is SN12C renal.
Assay [4] has as its system UO-31 renal.
Assay [5] concerns TK-10 renal.
For assay [6], the system named is ACHN renal.
Assay [7] has as its system A498 renal.
The subject of assay [8] is CCRF-CEM leukemia.
In assay [9] the test system is MOLT-4 leukemia.
Assay [10] relates to SR leukemia.

`COc1ccc(-c2nc(C#N)c(NCC(c3ccc(Cl)cc3)N3CCCCC3)o2)cc1` (stereo not given): the growth in assay [1] is 109%; in assay [2] it was 95.6%; in assay [3] it was 103%; in [4], 72%; in assay [5], 112%; in assay [6], 91.7%. In addition, the growth in assay [7] was 108%; in assay [8], 86.9%; in assay [9], 75.9%; in [10], 74.5%.

Consider `COc1ccc(-c2cs/c(=N\N=C\c3ccc(O)cc3O)n2/N=C/c2ccc(O)cc2O)cc1`, for which the growth in [1] is -28.4% (active); in assay [2], 7.59% (active); in assay [3], 4.01% (active); in assay [4], -65% (active); in [5] it was -31.3% (active); in assay [6] it was -34.3% (active). Further, the growth in assay [7] was -6.11% (active); in assay [8], 2.63% (active); in [9], -35.3% (active); in assay [10], 6.76% (active).

For `O=C(CCCC(=O)Nc1ccc(-n2nnc3cc(Cl)c(Cl)cc32)cc1)Nc1ccc(-n2nnc3cc(Cl)c(Cl)cc32)cc1`, the growth in assay [1] was 53.8%; in assay [2], 64.4%; in assay [3], 40.5%; in assay [4], 79.8%; in assay [5], 84%; in assay [6] it was 66.2%. The growth is 36.5% in [7], 77.6% in assay [8], 91.1% in [9] and 51.2% in assay [10].

With `Cc1cc(Nc2nc(SCc3ccc(C(=O)Nc4ccc(F)cc4N)cc3)nn3cccc23)n[nH]1`, the growth is 18.2% in [1]; 31% in assay [2]; 29% in assay [3]; 31% in assay [4]; 48.8% in assay [5]; 21.1% in assay [6]. Also, the growth in assay [7] was 5.84% (active); in [8], 9.8% (active); in [9], 6.29% (active); in assay [10] it was 13.3%.

`c1cc(CNC23CC4CC(CC(C4)C2)C3)cc(C[N+](Cc2cccc(CNC34CC5CC(CC(C5)C3)C4)c2)(Cc2cccc(CNC34CC5CC(CC(C5)C3)C4)c2)Cc2cccc(CNC34CC5CC(CC(C5)C3)C4)c2)c1` (stereo not given): the growth in [1] was 31.8% [42 µM]; in [2], 30.7% [42 µM]; in assay [3] it was 7.96% [42 µM] (active); in [4] it was -8.13% [42 µM] (active); in [5] it was 27.1% [42 µM]; in assay [6], -9.81% [42 µM] (active). Moreover, the growth is 50.1% [42 µM] in assay [7], 3.92% [42 µM] (active) in assay [8], -21.9% [42 µM] (active) in [9] and 9.46% [42 µM] (active) in assay [10].

Take `CC1CCN(CCCCCOc2ccc3oc4cc(Cl)ccc4c(=O)c3c2)CC1`: the growth was 88% in [1]; 83.8% in assay [2]; 63.5% in assay [3]; 67.7% in [4]; 78% in [5]; 83.1% in assay [6]. The growth was 85.2% in [7], 65.5% in assay [8], 29.7% in [9] and 16.5% in assay [10].

Regarding `CC1(c2ccccc2Cl)NC(=O)NC1=O` (stereo not given), the growth was 95.6% in [1]; 105% in assay [2]; 105% in assay [3]; 94% in assay [4]; 90% in assay [5]; 108% in [6]. Further, the growth in assay [7] was 94.9%; in assay [8] it was 101%; in assay [9], 94.5%; in [10] it was 98.5%.

Consider `COc1cccc(C(=O)OCCn2nc3c4c(cccc42)C(=O)c2ccccc2-3)c1O`, for which the growth in [1] was 78.7%; in assay [2] it was 56.1%; in assay [3], 41.5%; in [4], 62.6%; in assay [5], 85.5%; in [6] it was 56.6%. For the same compound, the growth in assay [7] was 81.7%; in [8], 18.3%; in assay [9], 29.7%; in assay [10], 21.2%.

For `COc1ccc2[nH]c3nc4cnccc4cc3c2c1`, the growth was 110% in [1]; 72.2% in [2]; 101% in assay [3]; 71.2% in [4]; 111% in assay [5]; 98.3% in assay [6]. Besides, the growth in [7] is 114%; in assay [8], 98.1%; in assay [9] it was 102%; in [10] it was 103%.

For the compound `COc1ccc(/C=C/C(=O)/C=C(/C=C/c2ccc(OC)c(OC)c2)OB(F)F)cc1OC`, the growth is 76.8% in assay [1]; 38% in assay [2]; -5.34% (active) in assay [3]; 40% in assay [4]; 36.9% in assay [5]; -15.8% (active) in assay [6]. Moreover, the growth in assay [7] is 95.7%; in [8] it was -12% (active); in assay [9] it was 1.45% (active); in assay [10] it was 0.197% (active).

As to `CC(=O)Nc1c(C(=O)Nc2ccccc2)sc2nc3c(cc12)C(OC(C)=O)CCC3` (stereo not given), the growth is 89.8% in assay [1]; 99.6% in [2]; 89.6% in [3]; 72.9% in assay [4]; 75.9% in [5]; 59.5% in [6]. Further, the growth was -1.22% (active) in assay [7], 94.6% in assay [8], 100% in assay [9] and 80% in assay [10].

For the compound `COc1cc(C2CC(c3ccc(Nc4nc(NCCO)nc(NCCO)n4)cc3)=NN2c2cc(Cl)cc(Cl)c2)cc(OC)c1OC` (stereo not given), the growth in assay [1] is 85%; in [2], 35.2%; in assay [3] it was 13.1%; in assay [4] it was 49.4%; in assay [5] it was -25.7% (active); in assay [6], 67.3%. Further, the growth is 96.8% in assay [7], 19.3% in [8], 16.3% in assay [9] and -9.38% (active) in assay [10].
